# From the supplement of paper PMC3334620
# In all, about 33,000 sequences were measured (“E-score (-0.5 to 0.5)”: median about -0.054, highest 2% from about 0.35 on). Shown is part of a subset that was picked to be rich in the highest values.
# Molecular target: T1, Stb5 (UniProt P38699)
# T1 sequence: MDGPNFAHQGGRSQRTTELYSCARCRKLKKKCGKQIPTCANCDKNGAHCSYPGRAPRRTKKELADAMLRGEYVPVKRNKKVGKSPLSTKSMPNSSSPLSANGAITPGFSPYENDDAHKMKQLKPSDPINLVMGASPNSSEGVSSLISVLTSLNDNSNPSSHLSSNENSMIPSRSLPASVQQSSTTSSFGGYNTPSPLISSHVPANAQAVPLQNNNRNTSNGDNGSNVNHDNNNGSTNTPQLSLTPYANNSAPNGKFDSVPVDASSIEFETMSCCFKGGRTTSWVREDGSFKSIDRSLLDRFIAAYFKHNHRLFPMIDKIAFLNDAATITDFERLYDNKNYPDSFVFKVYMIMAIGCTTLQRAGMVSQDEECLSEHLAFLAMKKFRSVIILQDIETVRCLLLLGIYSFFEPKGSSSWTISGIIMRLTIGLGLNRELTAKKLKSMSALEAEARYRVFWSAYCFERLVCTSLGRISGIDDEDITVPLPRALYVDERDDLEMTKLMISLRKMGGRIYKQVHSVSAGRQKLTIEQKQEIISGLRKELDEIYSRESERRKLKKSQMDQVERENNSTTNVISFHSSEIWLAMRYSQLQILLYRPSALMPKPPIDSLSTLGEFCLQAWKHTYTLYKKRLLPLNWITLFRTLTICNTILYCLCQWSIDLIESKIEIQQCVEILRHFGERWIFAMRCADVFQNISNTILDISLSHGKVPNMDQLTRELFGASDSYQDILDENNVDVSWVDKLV
# Assay: PBM E-score (8-mer binding enrichment) (E-score (-0.5 to 0.5)); higher = stronger / more preferred TF binding
# Details: protein concentration: 200 nM; construct: GST-full length
# Protocol: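 Universal 'all 10-mer' protein binding microarrays (Agilent AMADID 015681) probed with GST-tagged S. cerevisiae TFs (full-length or DBD) made by in vitro transcription/translation (PURExpress), about 100-200 nM. Bound TF was detected with fluorescent anti-GST. Each ungapped 8-mer (which stands for itself and its reverse complement) is scored by the PBM enrichment score (E-score), a modified Wilcoxon-Mann-Whitney statistic from -0.5 to +0.5, computed with the Universal PBM Analysis Suite. Scale: above 0.35 generally sequence-specific binding.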
row,Sequence,PBM E-score
1,AAAGCCCT,-0.125
2,CTTTTTAC,0.145
3,CTGGCCTC,-0.252
4,CGTGTTTA,0.112
5,CTGCCGAC,0.15
6,CGGTGTGA,0.441
7,CGGAGGTA,0.434
8,AGCGAGTC,-0.132
9,CGGTCTCA,0.376
10,AAAGCACC,0.311
11,CACCGCGG,0.419
12,ACTTCGCT,-0.0885
13,CGGCACCG,0.342
14,ACCCCGTA,0.301
15,AGTCGTAC,-0.189
16,AAGTCCTA,0.0926
17,ACCTCCGG,0.372
18,ATGACCGC,0.381
19,CGCCGATA,0.36
20,CGGTGTAG,0.323
21,CTCTATGA,-0.245
22,TATTTACA,-0.157

row,Sequence,PBM E-score
1,TCAAGTCA,-0.175
2,GGTACTTA,0.233
3,CCCAGTAG,-0.128
4,GTCATTGA,-0.109
5,CCCGCACG,0.325
6,CACAGCGG,0.286
7,ATGCCGTG,0.144
8,GATCCGGA,0.227
9,GTGCACCA,-0.17
10,ACACCGGC,0.4
11,ATGCACTA,-0.0627
12,CGGCGTCC,0.277
13,ACGGTCAA,0.126
14,ACCGACAT,0.322
15,AGACCGAC,0.385
16,AGTCCGAG,0.237
17,CTGGCAAA,-0.24
18,AGCGGAGC,0.31
19,CTGGGAGA,-0.253
20,GCCCCCCC,-0.161
21,GGCTCTTA,0.0283
22,CTTACTGA,-0.164

row,Sequence,PBM E-score
1,GGACGGAC,0.359
2,AATGGCAT,0.0389
3,ACAGTGAA,-0.147
4,AACCCTCC,-0.0222
5,AGCACGGG,0.199
6,GAACTCAC,-0.221
7,AAGAACAT,-0.0596
8,ACGTCGTC,-0.0716
9,TGTGCTAA,0.0576
10,AGACACCG,0.436
11,CGCCGCGA,0.289
12,AGGTGTTG,-0.0336
13,CGACTTAA,-0.0485
14,ACGGAGAC,0.272
15,TACACCAA,-0.128
16,CAGCGGCG,0.326
17,AGCGACTG,-0.328
18,AGCACCGG,0.421
19,AGTACGAT,-0.165
20,AGCACCGC,0.461
21,TAGAAAAA,-0.116
22,AATCCCGC,0.398

row,Sequence,PBM E-score
1,ATAAGACG,-0.111
2,AACCGGTC,0.272
3,AAACCGAC,0.222
4,CGACCGAC,0.271
5,CACTCCGC,0.307
6,CGGGATTC,0.219
7,AAAGCCGC,0.365
8,CATACCGA,0.279
9,AATTGCCA,-0.27
10,AGCATCGG,0.214
11,CACCGGGC,0.375
12,TAGTCAGA,-0.116
13,AGATAGAC,-0.0476
14,CCGTCTCC,0.22
15,CGACACCC,0.0971
16,ACGGGAAG,-0.0191
17,AATCGGGG,0.372
18,CGGGGTTC,0.388
19,AACCCTTA,-0.147
20,AAGTCCGA,0.459
21,CCATTTAA,-0.073
